In experiment [1] the target is Protein kinase C gamma type (Homo sapiens) (UniProt P05129). To be noted: at 1 µM.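 Further: each value is an averaged percent inhibition of the enzyme.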
For experiment [2], the target named is T1, Protein kinase C iota type (Homo sapiens) (UniProt P41743).
T1 sequence (whole entry): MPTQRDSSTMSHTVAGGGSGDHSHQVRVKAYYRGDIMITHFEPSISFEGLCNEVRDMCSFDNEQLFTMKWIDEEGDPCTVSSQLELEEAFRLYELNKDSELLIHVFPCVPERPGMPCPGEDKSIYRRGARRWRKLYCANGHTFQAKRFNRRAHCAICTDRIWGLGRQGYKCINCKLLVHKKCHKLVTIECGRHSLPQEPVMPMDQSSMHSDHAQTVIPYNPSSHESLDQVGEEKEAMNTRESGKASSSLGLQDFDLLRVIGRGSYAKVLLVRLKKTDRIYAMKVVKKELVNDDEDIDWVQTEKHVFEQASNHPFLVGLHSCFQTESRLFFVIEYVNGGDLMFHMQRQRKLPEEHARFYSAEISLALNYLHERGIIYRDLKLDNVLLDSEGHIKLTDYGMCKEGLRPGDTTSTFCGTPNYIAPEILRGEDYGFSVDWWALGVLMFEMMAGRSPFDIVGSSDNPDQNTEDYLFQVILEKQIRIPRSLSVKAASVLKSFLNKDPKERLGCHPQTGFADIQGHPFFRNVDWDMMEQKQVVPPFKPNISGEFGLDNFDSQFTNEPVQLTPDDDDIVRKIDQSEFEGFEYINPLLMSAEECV
To be noted: at 0.1 µM.

For experiment [3], the target named is T1, Protein kinase C iota type (Homo sapiens). To be noted: at 1 µM.
Experiment [4] deals with Protein kinase C theta type (Homo sapiens) (UniProt Q04759). To be noted: at 0.1 µM.
Chain of Protein kinase C theta type (Homo sapiens) (Q04759 whole entry, looked up): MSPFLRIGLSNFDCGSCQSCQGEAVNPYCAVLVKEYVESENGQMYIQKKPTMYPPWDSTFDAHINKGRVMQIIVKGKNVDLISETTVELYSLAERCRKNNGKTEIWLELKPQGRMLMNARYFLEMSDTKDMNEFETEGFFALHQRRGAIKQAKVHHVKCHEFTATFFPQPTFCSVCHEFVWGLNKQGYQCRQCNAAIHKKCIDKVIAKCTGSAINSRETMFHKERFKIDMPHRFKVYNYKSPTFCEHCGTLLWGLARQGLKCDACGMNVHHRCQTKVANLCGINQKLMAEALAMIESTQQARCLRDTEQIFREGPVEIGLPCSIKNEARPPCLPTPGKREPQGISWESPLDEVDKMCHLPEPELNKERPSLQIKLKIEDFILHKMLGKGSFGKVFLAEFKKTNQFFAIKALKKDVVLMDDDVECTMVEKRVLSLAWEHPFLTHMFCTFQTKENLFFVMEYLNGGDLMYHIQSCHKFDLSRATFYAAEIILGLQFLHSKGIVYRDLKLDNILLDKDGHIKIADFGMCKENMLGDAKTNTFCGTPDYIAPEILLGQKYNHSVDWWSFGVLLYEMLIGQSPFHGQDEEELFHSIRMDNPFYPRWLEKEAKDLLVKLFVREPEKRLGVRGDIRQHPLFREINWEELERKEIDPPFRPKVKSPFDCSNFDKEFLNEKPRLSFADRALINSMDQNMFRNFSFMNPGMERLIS
Experiment [5] has the same target. Particulars: at 1 µM.
Experiment [6] deals with Protein kinase C beta type (Homo sapiens) (UniProt P05771). To be noted: at 0.1 µM.
Chain of Protein kinase C beta type (Homo sapiens) (P05771 2-671 limits assumed): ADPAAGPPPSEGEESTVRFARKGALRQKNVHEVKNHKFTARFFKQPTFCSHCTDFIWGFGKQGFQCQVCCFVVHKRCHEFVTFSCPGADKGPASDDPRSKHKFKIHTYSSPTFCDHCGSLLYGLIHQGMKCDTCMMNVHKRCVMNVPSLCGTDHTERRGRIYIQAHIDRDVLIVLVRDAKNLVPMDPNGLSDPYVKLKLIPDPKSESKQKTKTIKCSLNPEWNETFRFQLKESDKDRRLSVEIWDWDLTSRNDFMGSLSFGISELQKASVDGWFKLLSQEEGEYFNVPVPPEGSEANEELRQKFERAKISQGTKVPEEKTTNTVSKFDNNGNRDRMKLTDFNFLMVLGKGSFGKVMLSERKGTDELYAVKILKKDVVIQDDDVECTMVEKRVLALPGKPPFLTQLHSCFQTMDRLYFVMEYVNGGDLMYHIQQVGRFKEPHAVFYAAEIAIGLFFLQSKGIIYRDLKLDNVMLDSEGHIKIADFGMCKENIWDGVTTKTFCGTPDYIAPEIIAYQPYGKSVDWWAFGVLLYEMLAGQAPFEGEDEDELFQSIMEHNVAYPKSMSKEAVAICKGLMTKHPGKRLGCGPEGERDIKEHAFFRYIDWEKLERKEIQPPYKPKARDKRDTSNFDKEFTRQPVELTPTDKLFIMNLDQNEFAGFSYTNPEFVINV
For experiment [7] the target is unchanged. Particulars: at 1 µM.
The target of experiment [8] is T2, Serine/threonine-protein kinase D1 (Homo sapiens) (UniProt Q15139).
T2 sequence (whole entry): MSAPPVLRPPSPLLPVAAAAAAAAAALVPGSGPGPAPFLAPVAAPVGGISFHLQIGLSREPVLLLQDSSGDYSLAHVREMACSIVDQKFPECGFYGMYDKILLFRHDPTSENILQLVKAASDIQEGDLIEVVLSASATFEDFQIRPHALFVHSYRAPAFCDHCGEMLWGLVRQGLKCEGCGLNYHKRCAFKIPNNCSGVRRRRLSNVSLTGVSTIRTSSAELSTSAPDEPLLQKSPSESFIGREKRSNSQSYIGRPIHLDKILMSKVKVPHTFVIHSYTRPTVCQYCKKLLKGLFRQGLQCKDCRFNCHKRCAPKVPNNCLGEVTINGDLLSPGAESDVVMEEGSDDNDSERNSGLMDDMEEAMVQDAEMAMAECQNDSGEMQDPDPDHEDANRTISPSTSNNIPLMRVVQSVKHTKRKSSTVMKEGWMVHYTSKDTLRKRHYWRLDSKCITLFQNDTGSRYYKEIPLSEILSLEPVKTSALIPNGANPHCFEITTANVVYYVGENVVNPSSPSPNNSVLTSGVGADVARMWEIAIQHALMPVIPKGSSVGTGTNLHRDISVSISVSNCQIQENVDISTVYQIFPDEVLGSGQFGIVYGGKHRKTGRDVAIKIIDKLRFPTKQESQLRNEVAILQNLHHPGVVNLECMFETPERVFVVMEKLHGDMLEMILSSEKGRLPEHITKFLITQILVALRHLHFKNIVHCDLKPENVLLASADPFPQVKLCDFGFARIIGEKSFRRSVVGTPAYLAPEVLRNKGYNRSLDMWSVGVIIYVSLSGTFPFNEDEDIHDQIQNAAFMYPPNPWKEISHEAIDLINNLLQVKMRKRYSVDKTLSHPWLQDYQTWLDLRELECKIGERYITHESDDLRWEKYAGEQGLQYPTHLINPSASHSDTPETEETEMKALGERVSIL
To be noted: at 0.1 µM.

Experiment [9] concerns the target T2, Serine/threonine-protein kinase D1 (Homo sapiens). To be noted: at 1 µM.
Experiment [10] deals with T3, Serine/threonine-protein kinase D2 (Homo sapiens) (UniProt Q9BZL6).
T3 sequence (whole entry): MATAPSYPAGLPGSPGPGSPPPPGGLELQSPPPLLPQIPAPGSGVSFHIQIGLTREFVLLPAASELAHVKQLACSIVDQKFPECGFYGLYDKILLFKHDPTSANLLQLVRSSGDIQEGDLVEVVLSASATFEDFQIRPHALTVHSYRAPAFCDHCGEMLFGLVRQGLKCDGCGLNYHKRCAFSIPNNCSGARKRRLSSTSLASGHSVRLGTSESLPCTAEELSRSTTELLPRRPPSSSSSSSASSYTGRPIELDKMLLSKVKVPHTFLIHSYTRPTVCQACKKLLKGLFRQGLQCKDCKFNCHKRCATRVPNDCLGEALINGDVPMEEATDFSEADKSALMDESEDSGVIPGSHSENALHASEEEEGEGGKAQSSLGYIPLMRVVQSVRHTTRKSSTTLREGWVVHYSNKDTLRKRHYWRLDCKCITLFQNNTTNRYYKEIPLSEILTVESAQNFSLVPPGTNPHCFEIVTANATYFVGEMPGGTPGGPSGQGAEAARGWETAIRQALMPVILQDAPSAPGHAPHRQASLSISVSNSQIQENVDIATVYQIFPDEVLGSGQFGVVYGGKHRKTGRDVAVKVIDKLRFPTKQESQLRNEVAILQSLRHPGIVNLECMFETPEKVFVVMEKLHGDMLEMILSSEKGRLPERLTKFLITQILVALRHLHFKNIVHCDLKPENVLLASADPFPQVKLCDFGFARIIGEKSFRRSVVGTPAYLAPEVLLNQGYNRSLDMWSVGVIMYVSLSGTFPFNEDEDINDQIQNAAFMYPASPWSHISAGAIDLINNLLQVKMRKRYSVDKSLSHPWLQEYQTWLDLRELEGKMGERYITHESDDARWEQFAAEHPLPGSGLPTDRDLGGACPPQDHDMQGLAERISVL
To be noted: at 0.1 µM.

Experiment [11] deals with T3, Serine/threonine-protein kinase D2 (Homo sapiens). To be noted: at 1 µM.
For experiment [12], the target named is T4, Serine/threonine-protein kinase D3 (Homo sapiens) (UniProt O94806).
T4 sequence (whole entry): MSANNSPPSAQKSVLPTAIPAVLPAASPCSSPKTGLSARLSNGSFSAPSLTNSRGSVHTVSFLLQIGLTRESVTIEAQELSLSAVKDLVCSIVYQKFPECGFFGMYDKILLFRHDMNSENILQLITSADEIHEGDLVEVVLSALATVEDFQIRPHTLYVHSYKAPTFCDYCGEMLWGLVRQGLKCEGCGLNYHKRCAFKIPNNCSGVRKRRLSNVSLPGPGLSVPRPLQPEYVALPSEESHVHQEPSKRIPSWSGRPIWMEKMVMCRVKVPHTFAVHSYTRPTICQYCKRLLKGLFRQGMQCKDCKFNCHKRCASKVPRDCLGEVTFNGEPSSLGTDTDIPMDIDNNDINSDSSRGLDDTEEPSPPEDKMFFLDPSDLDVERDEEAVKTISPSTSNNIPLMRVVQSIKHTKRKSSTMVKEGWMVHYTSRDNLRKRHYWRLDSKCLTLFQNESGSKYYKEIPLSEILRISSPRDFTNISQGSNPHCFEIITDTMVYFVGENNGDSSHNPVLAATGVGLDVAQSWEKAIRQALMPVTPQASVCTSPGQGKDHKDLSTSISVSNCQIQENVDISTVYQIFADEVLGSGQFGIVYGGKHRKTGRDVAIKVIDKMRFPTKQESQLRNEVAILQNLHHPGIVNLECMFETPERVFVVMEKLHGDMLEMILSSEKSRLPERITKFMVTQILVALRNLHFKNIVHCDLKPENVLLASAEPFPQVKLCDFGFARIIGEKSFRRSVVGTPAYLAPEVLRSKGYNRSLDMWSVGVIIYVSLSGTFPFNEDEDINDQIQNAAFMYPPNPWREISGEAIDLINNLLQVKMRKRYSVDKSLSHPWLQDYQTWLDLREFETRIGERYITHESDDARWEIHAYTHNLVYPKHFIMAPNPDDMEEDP
Particulars: at 0.1 µM.

For experiment [13], the target named is T4, Serine/threonine-protein kinase D3 (Homo sapiens). Particulars: at 1 µM.
In experiment [14] the target is T5, cGMP-dependent protein kinase 1 (Homo sapiens) (UniProt Q13976).
T5 sequence (whole entry): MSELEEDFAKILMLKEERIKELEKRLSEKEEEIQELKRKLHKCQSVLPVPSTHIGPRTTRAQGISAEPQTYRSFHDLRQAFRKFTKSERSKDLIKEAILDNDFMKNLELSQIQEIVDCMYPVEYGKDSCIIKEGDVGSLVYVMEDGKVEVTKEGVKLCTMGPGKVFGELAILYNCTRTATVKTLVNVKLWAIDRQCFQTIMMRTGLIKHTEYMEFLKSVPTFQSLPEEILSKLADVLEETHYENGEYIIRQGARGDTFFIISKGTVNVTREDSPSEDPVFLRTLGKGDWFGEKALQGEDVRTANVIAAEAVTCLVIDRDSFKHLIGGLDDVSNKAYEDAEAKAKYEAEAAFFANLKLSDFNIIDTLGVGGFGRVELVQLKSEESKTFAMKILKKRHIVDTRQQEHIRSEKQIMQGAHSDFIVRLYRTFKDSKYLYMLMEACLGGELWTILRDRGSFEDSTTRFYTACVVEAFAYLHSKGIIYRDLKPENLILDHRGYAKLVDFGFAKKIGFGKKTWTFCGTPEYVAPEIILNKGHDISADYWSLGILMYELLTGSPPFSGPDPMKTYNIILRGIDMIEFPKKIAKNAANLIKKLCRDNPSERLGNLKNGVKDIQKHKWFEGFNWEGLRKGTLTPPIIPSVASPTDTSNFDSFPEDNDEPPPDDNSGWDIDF
To be noted: at 0.1 µM.

For experiment [15], the target named is T5, cGMP-dependent protein kinase 1 (Homo sapiens). To be noted: at 1 µM.
In experiment [16] the target is T6, cGMP-dependent protein kinase 2 (Homo sapiens) (UniProt Q13237).
T6 sequence (whole entry): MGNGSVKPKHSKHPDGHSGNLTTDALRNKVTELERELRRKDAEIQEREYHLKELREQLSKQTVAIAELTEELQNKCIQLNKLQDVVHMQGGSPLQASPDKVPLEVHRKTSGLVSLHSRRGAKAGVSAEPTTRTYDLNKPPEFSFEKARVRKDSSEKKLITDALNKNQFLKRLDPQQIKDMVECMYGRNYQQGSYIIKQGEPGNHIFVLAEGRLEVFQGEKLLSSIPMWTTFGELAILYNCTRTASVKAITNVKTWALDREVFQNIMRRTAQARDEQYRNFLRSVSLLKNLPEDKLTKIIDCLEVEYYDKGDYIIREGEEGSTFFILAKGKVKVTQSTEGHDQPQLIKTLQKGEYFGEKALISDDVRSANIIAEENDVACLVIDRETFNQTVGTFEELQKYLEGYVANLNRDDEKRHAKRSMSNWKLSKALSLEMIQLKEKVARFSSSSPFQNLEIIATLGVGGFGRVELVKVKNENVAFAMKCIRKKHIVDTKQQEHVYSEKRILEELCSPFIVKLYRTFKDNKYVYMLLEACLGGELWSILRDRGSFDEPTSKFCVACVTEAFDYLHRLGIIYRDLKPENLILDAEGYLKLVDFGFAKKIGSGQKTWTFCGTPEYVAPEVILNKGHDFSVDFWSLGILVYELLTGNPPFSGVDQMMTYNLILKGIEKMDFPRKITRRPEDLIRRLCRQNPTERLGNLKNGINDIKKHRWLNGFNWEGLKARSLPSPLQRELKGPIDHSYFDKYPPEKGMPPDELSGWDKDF
Particulars: at 0.1 µM.

Experiment [17] addresses T6, cGMP-dependent protein kinase 2 (Homo sapiens). To be noted: at 1 µM.
The target of experiment [18] is T7, cAMP-dependent protein kinase catalytic subunit PRKX (Homo sapiens) (UniProt P51817).
T7 sequence (whole entry): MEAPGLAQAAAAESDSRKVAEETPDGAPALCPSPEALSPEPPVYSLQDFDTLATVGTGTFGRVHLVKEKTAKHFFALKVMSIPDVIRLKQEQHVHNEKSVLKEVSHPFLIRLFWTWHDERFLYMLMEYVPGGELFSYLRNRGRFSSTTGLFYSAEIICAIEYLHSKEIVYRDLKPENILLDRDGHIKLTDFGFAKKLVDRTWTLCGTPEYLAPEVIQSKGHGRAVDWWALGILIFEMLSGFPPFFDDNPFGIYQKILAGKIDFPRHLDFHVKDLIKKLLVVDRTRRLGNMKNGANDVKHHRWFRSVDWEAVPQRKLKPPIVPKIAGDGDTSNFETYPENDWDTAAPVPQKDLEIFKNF
To be noted: at 0.1 µM.

For experiment [19], the target named is T7, cAMP-dependent protein kinase catalytic subunit PRKX (Homo sapiens). To be noted: at 1 µM.
The target in experiment [20] is Rho-associated protein kinase 1 (Homo sapiens) (UniProt Q13464). Particulars: at 0.1 µM.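 Further: values are mean percent inhibition of ROCK1.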
Chain of Rho-associated protein kinase 1 (Homo sapiens) (Q13464 2-1354 limits assumed): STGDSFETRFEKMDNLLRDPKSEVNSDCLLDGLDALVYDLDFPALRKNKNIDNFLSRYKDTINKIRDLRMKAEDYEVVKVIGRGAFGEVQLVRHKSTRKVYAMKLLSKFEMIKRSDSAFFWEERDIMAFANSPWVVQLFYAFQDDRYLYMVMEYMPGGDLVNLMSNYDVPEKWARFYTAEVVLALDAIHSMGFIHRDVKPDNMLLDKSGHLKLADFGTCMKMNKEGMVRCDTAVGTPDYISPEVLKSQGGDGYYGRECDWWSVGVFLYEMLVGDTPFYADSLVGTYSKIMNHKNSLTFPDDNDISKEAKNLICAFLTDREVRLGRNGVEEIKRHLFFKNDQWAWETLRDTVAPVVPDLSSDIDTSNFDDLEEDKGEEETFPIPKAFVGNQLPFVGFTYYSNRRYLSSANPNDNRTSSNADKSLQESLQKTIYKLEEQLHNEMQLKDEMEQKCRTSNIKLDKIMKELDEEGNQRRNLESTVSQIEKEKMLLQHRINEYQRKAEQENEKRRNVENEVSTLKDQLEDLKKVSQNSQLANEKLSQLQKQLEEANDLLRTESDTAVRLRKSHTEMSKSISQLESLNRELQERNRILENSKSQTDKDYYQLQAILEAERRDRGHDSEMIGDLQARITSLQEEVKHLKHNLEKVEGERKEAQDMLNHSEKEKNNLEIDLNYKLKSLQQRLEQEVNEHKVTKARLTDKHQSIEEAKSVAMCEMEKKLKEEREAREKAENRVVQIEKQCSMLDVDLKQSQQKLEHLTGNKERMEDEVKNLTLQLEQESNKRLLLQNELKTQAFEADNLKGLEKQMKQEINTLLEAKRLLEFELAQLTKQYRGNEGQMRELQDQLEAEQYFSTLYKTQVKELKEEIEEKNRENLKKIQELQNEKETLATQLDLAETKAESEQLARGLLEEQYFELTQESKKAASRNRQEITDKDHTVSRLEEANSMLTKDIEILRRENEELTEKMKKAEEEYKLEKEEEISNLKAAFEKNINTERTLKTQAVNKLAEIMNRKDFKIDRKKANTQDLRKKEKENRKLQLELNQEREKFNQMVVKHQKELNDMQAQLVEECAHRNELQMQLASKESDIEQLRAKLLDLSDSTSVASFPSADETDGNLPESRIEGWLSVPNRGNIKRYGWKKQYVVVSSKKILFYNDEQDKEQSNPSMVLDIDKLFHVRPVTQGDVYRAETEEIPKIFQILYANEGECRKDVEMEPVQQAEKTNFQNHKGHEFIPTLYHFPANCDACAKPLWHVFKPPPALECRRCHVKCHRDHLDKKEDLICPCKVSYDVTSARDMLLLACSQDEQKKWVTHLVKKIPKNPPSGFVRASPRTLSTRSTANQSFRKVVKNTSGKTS

The structures appear in SMILES notation.

This passage reports inhibition results from ChEMBL document CHEMBL1961873, “Compounds: GSK PKIS; Assays: Nanosyn kinase panel” (2012).

What is called inhibition is the change of the read-out against control, counted positive when it falls.

As for `Fc1ccc(Nc2nccc(-c3c(-c4ccc(C(F)(F)F)cc4)nn4ncccc34)n2)cc1F`, the inhibition in experiment [1] was determined as 4.39%; in [2] it was 0.34%; in [3], 3.68%; in experiment [4], 1.71%; in experiment [5] it was 0.47%; in [6], 0.7%. In addition, the inhibition in experiment [7] turned out to be 0.3%; in experiment [8], 3.32%; in [9], 5.39%; in [10], 3.45%; in experiment [11], 3.98%; in [12], 5.05%. Further, the inhibition in experiment [13] was 4.35%; in experiment [14], 2.4%; in [15], 3.28%; in experiment [16] it was 0.92%; in [17], 2.82%; in experiment [18] it was 0.62%. In addition, the inhibition in [19] was -1.3%; in [20] it was 0.45%.
